# Assay results published in paper PMC7862700, “An all-to-all approach to the identification of sequence-specific readers for epigenetic DNA modifications on cytosine”.
# Legend:
# Assay in all cases: DAPPL (digital affinity profiling via proximity ligation, sequencing); 10 mM Tris-HCl pH 7.5, 50 mM NaCl, 1 mM DTT, 4% glycerol, room temperature, 30 min; GST-TFs on glutathione beads, 16-mer random dsDNA library, 0.1% formaldehyde crosslink after washing; high values mean tight binding
# FEV = target: T1, FEV (Homo sapiens, UniProt Q99581 1-238); conditions: protein: recombinant; tags: N-terminal GST; dsDNA, one strand shown
# T1 sequence: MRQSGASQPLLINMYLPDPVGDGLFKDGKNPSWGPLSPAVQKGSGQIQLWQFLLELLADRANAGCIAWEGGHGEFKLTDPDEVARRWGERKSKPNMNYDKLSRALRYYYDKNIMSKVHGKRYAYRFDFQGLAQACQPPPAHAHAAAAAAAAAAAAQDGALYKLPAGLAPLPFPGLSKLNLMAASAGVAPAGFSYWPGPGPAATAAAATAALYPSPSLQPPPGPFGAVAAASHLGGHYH
# Outline: (§1)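 GST fusions of human transcription factors were expressed in yeast and captured with glutathione beads. Once given DNA barcodes and pooled alongside a tag-only sample, they were incubated for 30 min at room temperature with 200 nmole of a random double-stranded 16-mer DNA library in Tris/NaCl/DTT/glycerol buffer, then washed, crosslinked (0.1% formaldehyde), proximity-ligated, PCR-amplified and sequenced on an Illumina NextSeq500. The binding signal of each hexamer is its read frequency for a factor divided by its frequency for the tag-only sample.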
# ETV5 = ETV5 (Homo sapiens, UniProt P41161 1-510); conditions: protein: recombinant; tags: N-terminal GST; dsDNA, one strand shown
# ETV5, sequence (P41161 whole entry): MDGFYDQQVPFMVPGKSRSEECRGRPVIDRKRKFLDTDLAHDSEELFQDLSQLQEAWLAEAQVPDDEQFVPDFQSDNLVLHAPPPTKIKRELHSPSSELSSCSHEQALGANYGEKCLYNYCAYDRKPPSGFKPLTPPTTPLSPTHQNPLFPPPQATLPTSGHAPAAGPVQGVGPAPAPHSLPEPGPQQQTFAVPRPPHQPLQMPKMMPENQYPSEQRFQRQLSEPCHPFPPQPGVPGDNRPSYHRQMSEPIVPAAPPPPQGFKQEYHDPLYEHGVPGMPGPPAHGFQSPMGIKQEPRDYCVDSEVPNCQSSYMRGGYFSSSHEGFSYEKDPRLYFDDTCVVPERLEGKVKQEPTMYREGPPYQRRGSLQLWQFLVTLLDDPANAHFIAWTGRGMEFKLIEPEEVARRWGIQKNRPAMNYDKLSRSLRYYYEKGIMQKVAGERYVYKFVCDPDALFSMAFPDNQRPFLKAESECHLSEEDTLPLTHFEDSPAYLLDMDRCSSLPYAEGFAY
# Outline: as §1
# HSF1 = HSF1 (Homo sapiens, UniProt Q00613 1-529); conditions: protein: recombinant; tags: N-terminal GST; chain copies: 3; dsDNA, one strand shown
# HSF1, sequence (Q00613 whole entry): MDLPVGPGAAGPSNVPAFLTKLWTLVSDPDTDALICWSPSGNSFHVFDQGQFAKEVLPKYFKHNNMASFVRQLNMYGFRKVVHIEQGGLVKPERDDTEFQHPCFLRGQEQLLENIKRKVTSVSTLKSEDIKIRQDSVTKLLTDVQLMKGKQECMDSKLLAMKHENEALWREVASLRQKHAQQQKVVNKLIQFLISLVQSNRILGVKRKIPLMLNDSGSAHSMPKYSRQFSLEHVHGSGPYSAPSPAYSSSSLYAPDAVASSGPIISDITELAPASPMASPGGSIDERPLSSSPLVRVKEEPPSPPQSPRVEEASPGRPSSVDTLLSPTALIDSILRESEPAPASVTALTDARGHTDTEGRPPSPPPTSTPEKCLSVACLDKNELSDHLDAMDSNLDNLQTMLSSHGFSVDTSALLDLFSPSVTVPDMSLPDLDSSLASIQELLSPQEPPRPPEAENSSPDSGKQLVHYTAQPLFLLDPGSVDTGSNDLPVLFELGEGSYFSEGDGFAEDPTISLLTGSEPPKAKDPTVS
# Outline: as §1
# SPIC = target: T2, SPIC (Homo sapiens, UniProt Q8N5J4 1-248); conditions: protein: recombinant; tags: N-terminal GST; dsDNA, one strand shown
# T2 sequence: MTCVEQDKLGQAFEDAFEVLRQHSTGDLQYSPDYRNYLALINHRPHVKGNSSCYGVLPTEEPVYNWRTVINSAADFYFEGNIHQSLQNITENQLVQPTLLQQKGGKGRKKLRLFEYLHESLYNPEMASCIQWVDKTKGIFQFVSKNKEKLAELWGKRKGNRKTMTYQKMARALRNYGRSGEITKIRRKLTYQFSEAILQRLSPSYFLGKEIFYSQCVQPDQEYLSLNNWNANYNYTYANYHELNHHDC
# Outline: as §1
# ELF4 = ELF4 (Homo sapiens, UniProt Q99607 1-663); conditions: protein: recombinant; tags: N-terminal GST; dsDNA, one strand shown
# ELF4, sequence (Q99607 whole entry): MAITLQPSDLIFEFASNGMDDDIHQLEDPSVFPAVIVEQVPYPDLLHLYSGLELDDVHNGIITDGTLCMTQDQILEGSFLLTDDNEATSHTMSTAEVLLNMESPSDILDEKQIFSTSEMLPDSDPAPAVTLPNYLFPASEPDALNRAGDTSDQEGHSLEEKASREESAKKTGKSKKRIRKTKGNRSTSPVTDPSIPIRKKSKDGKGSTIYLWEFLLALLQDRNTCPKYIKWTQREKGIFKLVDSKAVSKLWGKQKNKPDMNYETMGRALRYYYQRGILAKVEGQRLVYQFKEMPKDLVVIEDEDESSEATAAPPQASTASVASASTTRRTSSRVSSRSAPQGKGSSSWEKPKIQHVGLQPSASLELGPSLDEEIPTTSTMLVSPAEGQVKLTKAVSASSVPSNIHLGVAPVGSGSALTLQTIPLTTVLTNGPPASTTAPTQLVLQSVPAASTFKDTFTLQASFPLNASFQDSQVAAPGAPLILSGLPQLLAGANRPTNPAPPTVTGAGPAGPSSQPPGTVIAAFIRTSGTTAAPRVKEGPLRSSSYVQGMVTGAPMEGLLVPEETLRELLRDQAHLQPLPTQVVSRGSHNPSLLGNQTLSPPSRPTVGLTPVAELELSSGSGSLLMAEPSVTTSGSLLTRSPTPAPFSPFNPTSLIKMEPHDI
# Outline: as §1
# ELK4 = target: T3, ELK4 (Homo sapiens, UniProt P28324-2 1-405); conditions: protein: recombinant; tags: N-terminal GST; dsDNA, one strand shown
# T3 sequence: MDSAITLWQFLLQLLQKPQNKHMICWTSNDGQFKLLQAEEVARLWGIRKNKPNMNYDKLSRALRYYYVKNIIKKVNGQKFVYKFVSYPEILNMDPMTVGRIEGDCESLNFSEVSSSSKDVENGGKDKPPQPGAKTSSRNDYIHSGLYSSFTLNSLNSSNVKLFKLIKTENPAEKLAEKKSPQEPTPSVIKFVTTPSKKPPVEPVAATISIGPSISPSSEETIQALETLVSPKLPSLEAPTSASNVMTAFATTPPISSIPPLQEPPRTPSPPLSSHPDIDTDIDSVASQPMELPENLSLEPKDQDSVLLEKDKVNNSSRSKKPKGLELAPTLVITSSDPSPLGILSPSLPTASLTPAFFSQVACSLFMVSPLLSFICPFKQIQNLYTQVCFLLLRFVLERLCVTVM
# Outline: as §1
# ETV2 = target: T4, ETV2 (Homo sapiens, UniProt O00321 1-342); conditions: protein: recombinant; tags: N-terminal GST; dsDNA, one strand shown
# T4 sequence: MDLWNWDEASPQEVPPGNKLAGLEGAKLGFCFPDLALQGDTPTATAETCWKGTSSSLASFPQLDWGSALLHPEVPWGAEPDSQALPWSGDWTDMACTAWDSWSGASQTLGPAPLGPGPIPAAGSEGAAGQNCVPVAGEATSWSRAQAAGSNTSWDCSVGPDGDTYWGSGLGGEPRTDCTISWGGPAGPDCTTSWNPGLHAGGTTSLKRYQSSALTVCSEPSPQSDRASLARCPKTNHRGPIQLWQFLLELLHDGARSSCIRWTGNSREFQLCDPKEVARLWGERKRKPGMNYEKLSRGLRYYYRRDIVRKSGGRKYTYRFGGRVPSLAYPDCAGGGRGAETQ
# Outline: as §1
# ELF3 = target: T5, ELF3 (Homo sapiens, UniProt P78545 1-371); conditions: protein: recombinant; tags: N-terminal GST; dsDNA, one strand shown
# T5 sequence: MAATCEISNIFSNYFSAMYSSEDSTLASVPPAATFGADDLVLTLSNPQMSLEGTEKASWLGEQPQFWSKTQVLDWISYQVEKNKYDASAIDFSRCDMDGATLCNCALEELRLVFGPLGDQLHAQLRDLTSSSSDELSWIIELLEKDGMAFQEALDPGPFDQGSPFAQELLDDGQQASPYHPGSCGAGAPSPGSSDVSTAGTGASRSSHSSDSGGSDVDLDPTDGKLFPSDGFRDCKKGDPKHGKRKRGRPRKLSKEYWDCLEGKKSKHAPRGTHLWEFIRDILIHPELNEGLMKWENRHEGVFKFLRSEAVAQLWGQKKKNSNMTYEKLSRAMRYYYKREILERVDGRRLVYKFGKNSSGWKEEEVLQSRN
# Outline: as §1
# CRX = CRX (Homo sapiens, UniProt O43186 1-299); conditions: protein: recombinant; tags: N-terminal GST; dsDNA, one strand shown
# CRX, sequence (O43186 whole entry): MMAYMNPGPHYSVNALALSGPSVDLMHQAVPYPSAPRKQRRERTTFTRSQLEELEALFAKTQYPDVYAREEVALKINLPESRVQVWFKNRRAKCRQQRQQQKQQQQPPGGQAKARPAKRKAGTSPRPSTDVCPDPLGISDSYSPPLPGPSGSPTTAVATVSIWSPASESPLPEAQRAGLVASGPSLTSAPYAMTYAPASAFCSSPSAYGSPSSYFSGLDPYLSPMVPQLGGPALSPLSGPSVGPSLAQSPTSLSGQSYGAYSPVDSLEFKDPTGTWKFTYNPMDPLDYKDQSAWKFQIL
# Outline: as §1
# ETV1 = ETV1 (Homo sapiens, UniProt P50549 1-477); conditions: protein: recombinant; tags: N-terminal GST; dsDNA, one strand shown
# ETV1, sequence (P50549 whole entry): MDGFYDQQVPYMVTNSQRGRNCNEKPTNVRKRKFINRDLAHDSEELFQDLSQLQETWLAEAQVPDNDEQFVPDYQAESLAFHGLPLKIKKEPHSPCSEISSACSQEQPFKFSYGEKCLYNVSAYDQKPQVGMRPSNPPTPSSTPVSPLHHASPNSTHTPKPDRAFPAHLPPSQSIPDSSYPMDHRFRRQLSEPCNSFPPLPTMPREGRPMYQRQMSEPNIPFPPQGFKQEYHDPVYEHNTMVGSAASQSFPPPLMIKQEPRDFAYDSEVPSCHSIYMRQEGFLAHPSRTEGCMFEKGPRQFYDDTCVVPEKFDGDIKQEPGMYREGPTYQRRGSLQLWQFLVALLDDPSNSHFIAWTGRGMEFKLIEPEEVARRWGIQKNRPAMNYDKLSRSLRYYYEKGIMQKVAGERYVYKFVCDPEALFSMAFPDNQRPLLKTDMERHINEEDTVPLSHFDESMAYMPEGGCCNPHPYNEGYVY
# Outline: as §1
# ERF = target: T6, ERF (Homo sapiens, UniProt P50548 1-548); conditions: protein: recombinant; tags: N-terminal GST; dsDNA, one strand shown
# T6 sequence: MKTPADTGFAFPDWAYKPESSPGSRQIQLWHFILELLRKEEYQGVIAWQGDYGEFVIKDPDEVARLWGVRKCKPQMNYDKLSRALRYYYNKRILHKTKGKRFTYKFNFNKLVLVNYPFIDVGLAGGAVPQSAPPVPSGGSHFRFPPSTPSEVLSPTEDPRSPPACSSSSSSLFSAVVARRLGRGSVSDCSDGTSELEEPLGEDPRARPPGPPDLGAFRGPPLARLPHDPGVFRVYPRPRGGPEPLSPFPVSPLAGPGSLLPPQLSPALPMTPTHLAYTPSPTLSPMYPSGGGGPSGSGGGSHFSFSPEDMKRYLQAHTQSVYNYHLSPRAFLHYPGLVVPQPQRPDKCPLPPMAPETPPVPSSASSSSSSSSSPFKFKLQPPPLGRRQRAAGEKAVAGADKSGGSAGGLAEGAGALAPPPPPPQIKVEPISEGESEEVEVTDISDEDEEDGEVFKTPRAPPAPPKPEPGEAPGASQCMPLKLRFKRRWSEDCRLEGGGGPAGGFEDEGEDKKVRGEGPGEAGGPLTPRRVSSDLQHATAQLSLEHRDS
# Outline: as §1
# ETV3L = target: T7, ETV3L (Homo sapiens, UniProt Q6ZN32 1-361); conditions: protein: recombinant; tags: N-terminal GST; dsDNA, one strand shown
# T7 sequence: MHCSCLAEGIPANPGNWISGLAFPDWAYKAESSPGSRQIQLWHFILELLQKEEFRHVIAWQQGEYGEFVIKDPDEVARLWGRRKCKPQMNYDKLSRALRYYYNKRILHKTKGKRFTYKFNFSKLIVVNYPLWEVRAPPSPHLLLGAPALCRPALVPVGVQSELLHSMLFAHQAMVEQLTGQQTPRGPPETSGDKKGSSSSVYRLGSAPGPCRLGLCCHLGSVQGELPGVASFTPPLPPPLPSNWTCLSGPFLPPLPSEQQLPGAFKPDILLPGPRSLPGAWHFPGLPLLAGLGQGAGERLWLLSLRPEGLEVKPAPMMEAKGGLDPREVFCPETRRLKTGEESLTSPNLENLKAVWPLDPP
# Outline: as §1
# ETS2 = target: T8, ETS2 (Homo sapiens, UniProt P15036 1-469); conditions: protein: recombinant; tags: N-terminal GST; dsDNA, one strand shown
# T8 sequence: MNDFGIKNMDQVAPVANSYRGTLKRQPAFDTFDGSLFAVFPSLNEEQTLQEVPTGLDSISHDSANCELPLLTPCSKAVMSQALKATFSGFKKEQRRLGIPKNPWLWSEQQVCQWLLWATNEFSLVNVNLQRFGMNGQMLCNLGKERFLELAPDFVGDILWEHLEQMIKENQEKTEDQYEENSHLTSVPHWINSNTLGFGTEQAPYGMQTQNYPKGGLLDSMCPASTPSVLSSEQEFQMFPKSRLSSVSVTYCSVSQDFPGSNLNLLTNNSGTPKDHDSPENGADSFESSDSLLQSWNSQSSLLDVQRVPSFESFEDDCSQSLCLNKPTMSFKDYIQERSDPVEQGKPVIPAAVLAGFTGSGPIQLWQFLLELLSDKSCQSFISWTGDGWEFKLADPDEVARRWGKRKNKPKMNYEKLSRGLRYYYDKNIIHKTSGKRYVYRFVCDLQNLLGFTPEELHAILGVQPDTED
# Outline: as §1
# SPDEF = target: T9, SPDEF (Homo sapiens, UniProt O95238 1-335); conditions: protein: recombinant; tags: N-terminal GST; dsDNA, one strand shown
# T9 sequence: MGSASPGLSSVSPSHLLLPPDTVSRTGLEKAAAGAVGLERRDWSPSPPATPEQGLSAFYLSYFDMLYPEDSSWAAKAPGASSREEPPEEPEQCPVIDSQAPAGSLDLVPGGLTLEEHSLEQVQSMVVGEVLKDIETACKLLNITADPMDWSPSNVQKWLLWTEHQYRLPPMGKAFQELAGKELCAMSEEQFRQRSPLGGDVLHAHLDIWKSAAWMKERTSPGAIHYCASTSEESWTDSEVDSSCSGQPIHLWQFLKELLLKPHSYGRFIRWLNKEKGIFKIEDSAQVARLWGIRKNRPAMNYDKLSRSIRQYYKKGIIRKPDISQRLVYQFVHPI
# Outline: as §1
# ETV7 = target: T10, ETV7 (Homo sapiens, UniProt Q9Y603 1-341); conditions: protein: recombinant; tags: N-terminal GST; dsDNA, one strand shown
# T10 sequence: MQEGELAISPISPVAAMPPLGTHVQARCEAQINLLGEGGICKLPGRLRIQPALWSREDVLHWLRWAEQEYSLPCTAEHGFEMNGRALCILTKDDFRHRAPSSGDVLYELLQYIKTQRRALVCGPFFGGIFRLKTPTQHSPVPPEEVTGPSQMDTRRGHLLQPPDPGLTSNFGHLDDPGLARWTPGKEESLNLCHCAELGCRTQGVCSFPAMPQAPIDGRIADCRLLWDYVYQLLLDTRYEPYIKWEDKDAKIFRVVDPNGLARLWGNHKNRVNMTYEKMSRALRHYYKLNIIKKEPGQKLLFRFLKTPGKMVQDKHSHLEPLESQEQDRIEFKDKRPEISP
# Outline: as §1
# ELF5 = target: T11, ELF5 (Homo sapiens, UniProt Q9UKW6-2 1-255); conditions: protein: recombinant; tags: N-terminal GST; dsDNA, one strand shown
# T11 sequence: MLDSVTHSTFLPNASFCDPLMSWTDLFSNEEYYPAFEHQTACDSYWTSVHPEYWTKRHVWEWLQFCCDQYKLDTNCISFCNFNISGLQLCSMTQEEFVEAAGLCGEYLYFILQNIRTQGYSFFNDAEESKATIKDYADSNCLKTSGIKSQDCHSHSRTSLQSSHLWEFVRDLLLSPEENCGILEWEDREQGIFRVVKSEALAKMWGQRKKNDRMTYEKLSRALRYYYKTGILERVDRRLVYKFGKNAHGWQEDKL
# Outline: as §1
# ETV3 = target: T12, ETV3 (Homo sapiens, UniProt P41162-2 1-143); conditions: protein: recombinant; tags: N-terminal GST; dsDNA, one strand shown
# T12 sequence: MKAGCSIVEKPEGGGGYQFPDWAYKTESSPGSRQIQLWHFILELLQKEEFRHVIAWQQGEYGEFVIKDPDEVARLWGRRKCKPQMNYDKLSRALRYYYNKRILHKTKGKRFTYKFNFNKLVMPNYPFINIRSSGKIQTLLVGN
# Outline: as §1
# ETV6 = ETV6 (Homo sapiens, UniProt P41212 1-452); conditions: protein: recombinant; tags: N-terminal GST; dsDNA, one strand shown
# ETV6, sequence (P41212 whole entry): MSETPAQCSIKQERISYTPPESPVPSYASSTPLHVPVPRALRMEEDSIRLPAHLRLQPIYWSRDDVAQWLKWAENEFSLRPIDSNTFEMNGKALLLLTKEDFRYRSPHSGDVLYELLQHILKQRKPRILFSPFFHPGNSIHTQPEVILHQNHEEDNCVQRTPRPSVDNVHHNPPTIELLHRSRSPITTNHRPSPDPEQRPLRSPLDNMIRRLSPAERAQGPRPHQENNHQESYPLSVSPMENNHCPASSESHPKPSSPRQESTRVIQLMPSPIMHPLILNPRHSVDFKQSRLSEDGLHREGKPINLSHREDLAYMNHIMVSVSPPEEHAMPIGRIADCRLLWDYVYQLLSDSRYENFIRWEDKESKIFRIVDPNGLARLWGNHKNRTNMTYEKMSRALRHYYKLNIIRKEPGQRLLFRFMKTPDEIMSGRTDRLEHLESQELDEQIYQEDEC
# Outline: as §1
sequence,measurement,setting,value
TTAACG,binding signal,FEV,"1.13 fold enrichment (6-mer frequency, TF over GST control)"
same,binding signal,ETV5,"1.22 fold enrichment (6-mer frequency, TF over GST control)"
same,binding signal,HSF1,"1.73 fold enrichment (6-mer frequency, TF over GST control)"
same,binding signal,SPIC,"1.11 fold enrichment (6-mer frequency, TF over GST control)"
same,binding signal,ELF4,"1.15 fold enrichment (6-mer frequency, TF over GST control)"
same,binding signal,ELK4,"1.17 fold enrichment (6-mer frequency, TF over GST control)"
same,binding signal,ETV2,"1.17 fold enrichment (6-mer frequency, TF over GST control)"
same,binding signal,ELF3,"1.27 fold enrichment (6-mer frequency, TF over GST control)"
same,binding signal,CRX,"2.66 fold enrichment (6-mer frequency, TF over GST control)"
same,binding signal,ETV1,"1.19 fold enrichment (6-mer frequency, TF over GST control)"
same,binding signal,ERF,"1.15 fold enrichment (6-mer frequency, TF over GST control)"
same,binding signal,ETV3L,"1.17 fold enrichment (6-mer frequency, TF over GST control)"
same,binding signal,ETS2,"1.23 fold enrichment (6-mer frequency, TF over GST control)"
same,binding signal,SPDEF,"1.23 fold enrichment (6-mer frequency, TF over GST control)"
same,binding signal,ETV7,"1.13 fold enrichment (6-mer frequency, TF over GST control)"
same,binding signal,ELF5,"1.14 fold enrichment (6-mer frequency, TF over GST control)"
same,binding signal,ETV3,"1.16 fold enrichment (6-mer frequency, TF over GST control)"
same,binding signal,ETV6,"1.17 fold enrichment (6-mer frequency, TF over GST control)"
